# Bioassay records (PubChem BioAssay)
# PINK1 expr mod: modulators of PINK1 expression; PINK1 immunofluorescence, high-content cytometry, 24 h; Potency, µM (highest dose often 76.6 µM), for the others: at the top dose activation (PINK1 increase), actives largely listed as activators; 0.2% of 410,000 active; active = well fitted activation curve with a large enough effect; inconclusive = small, poorly fitted or top-dose-only effect; cell line not stated here; note: % of control where 0% means no effect; nearly all actives have a fitted effect of over 65% in size
#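 Measures PINK1 amount and localization on or inside mitochondria by immunofluorescence. Stable cells get compounds at 5 concentrations for 24 hours before fixation and staining; CCCP controls included.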
# Epigenetic reg: epigenetic control regulation, reporter derepression | Potency, µM (titrated, usually from 53.9 µM), inactives show at the highest dose GFP activation, usual class: activators | murine LDR cells, GFP reporter derepression, 30 h | AID 1865 | 0.2% of 280,000 active; note: % of control where 0% means no effect; nearly all actives have a fitted effect of over 60% in size
#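 Readout is the number of GFP-expressing murine LDR cells, counted by cytometry following washing. Cells were treated with compound for 30 h at 37 C; the stably integrated CMV-GFP locus is normally silent.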
# A549 viability: kills or reduces viability of A549 cells in Nrf2 counter-screen | 0.16% of 390,000 active | AID 504648 | Potency, µM (doses to about 46 µM), for the others: top-dose activity change, negative = cytotoxicity, hits mostly inhibitors | A549 ARE-Fluc cells, CellTiter-Fluor viability, 18-24 h; note: % is set by controls: 0 for no effect and ±100 for the full control effect
#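 A549 ARE-Fluc cells in 5% FBS OPTI-MEM, 5000 cells/well, rested 2 h then exposed to compounds in concentration-response for 18-24 h at 37 °C. Viability by CellTiter-Fluor fluorescence (Ex 405/Em 525) after 30 min; luciferase luminescence (BugLite, 15 min, RT) read afterwards.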
# Nrf2 ARE act: activators of Nrf2 (ARE) signaling; Potency, µM (series often up to 46.1 µM), inactives show at the top dose activation, usual class: activators; AREc32 ARE-luciferase reporter (MCF7-derived line), luminescence, 24 h; 0.31% of 410,000 active; note: % of control where 0% means no effect; nearly all actives have a fitted effect of over 65% in size
#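 Each well held 1000 AREc32 cells, which were incubated with compound for 24 hr at 37 deg C after overnight attachment, and ARE reporter activity was quantified by firefly luciferase luminescence.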
# Nrf2 block: blocks Nrf2 signaling. 2.1% of 360,000 active. Potency, µM (doses to about 46 µM), inactives show at the highest dose activity change, negative = inhibition, actives largely listed as inhibitors. A549 ARE-Fluc reporter, luciferase luminescence, 18-24 h; note: % is set by controls: 0 for no effect and ±100 for the full control effect; nearly all actives have a fitted effect of over 60% in size
#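 Cells were seeded and rested 2 h, then exposed to compounds for 18-24 h. CellTiter-Fluor was read first as a viability measure. BugLite was added 15 min before the final luminescent read of ARE-luciferase activity in A549 cells.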
# Numbers without * were called inactive; ? = inconclusive; / = not tested or not shown; ! = not confirmed by another sample; [ ] = another dose, or the depositor's remark. Compounds with a hit are over-represented: about 2.4% of the library has one in this group of screens. Unless noted, calls come from the whole dose curve; as a rule, active = well fitted curve in the direction sought with a large enough effect; inconclusive = small, poorly fitted or top-dose-only effect, or another doubt; inactive = no such curve, though single readings can be large; an effect the other way counts as inactive or inconclusive. Potency is the fitted concentration of half-maximal effect.
SMILES,PINK1 expr mod,Epigenetic reg,A549 viability,Nrf2 ARE act,Nrf2 block
CCOC(=O)c1ccc(NC(=O)c2nc(S(=O)(=O)Cc3ccccc3)ncc2Cl)cc1,2.9%,?,?,3.16µM*,?
CN(CC(=O)Nc1cccc(S(=O)(=O)N2CCCC2)c1)CC(=O)Nc1ccc(Cl)c(C(F)(F)F)c1,29.4%,/,?,0.7%,25.9µM*
COc1ccc(OC)c(/C=C/c2sc3ccccc3[n+]2C)c1,4.6%,/,/,/,/
Cc1cc(C)n(-c2ccc(C(=O)NCC3Cc4cc(-c5cnccn5)ccc4O3)cc2)n1 (configuration not stated),0.3%,/,/,/,/
Cc1c(/C=C(\C#N)C(=O)Nc2cccc(Cl)c2)c2ccccc2n1Cc1ccccc1,1.0%,2.4%,?,0.3%,8.2µM*
Cc1nc(C)c(CC(=O)N2CCOc3ccc(CN4CCOCC4)cc3C2)s1,-0.5%,/,/,/,/
COc1ccc(/C=C/C(=O)Nc2ccc(OC)nc2)cc1,0.9%,0.0%,1.6%,4.0%,?
Cc1cccc(OCC(=O)Nc2ccc(C(=O)NCc3cccnc3)cc2)c1,/,0.0%,/,/,/
CC(C)c1c(C(=O)NCc2ccccn2)cnn1-c1nccc(-c2ccccc2F)n1,0.9%,/,/,/,/
CCc1ccc(/C=C/c2c([N+](=O)[O-])c(=O)n(C)c(=O)n2C)cc1,-1.4%,/,?,?,13µM*
Nc1nc(Nc2ccccc2)nc(N2CCOCC2)c1[N+](=O)[O-],-1.0%,-3.0%,1.0%,5.0%,9.0%
CC(=O)NC(c1ccccc1)c1cc(Cl)c2cccnc2c1O (configuration not stated),0.9%,/,?,2.5%,18.4µM*
C=C1CCC(OC(C)=O)/C(C)=C/CC2[C@H]1CC2(C)C (some centres not stated),0.4%,0.3%,/,/,/
COC(=O)N[C@H](c1ccccc1)[C@@]1(C)C[C@@H]1[C@@H](C)C(=O)Nc1ccc2ccccc2c1,2.4%,1.6%,?,0.2%,18.4µM*!
Cc1c(C(=S)Nc2ccccc2)cnn1-c1ccccc1,2.3%,0.0%,-6.5%,2.2%,?
COc1ccc(S(=O)(=O)n2ccc(-c3ccc4c(c3)CCC(C)(C)O4)n2)cc1,0.8%,-1.4%,0.0%,-0.1%,13µM*
O=C(NCc1ccccc1)n1cc(P(=S)(c2ccccc2)c2ccccc2)c2ccccc21,/,/,0.5%,/,8.2%
O=[N+]([O-])c1ccccc1/C=N/NC1=NCCN1,2.1%,/,-2.0%,0.2%,1.8%
Fc1cccc(C2NN=C(c3ccccc3)S2)c1 (configuration not stated),-0.8%,3.8%,9.8%,3.55µM*,?
COc1ccccc1NC(=O)CSc1nnc2c3ccccc3n(C(C)C)c2n1,4.4%,6.6%,?,0.4%,18.4µM*
COc1cc(NC(=O)c2cc(-c3ccccc3)on2)cc(OC)c1OC,10.5%,/,-9.7%,0.5%,?
CCC1CN(CCNC(=O)c2scc3c2OCCO3)Cc2cc(OC)ccc2O1 (configuration not stated),0.5%,/,/,/,/
O=c1cc(-c2ccccc2Cl)oc2c([N+](=O)[O-])c(O)cc(O)c12,1.3%,-0.9%,?,-2.8%,13µM*
CCOC(=O)c1c(C)oc2c1c(C=NCCC(=O)O)c(O)c1ccccc12,-0.6%,-1.5%,?,4.6%,20.6µM*
CCc1cc2c(N3CCN(c4ccccc4)CC3)ncnc2s1,-0.3%,-1.2%,-10.0%,0.2%,18.4µM*
SMILES,PINK1 expr mod,Epigenetic reg,A549 viability,Nrf2 ARE act,Nrf2 block
Cc1cccc(-c2nc(-c3ccncc3)no2)c1,0.8%,/,2.1%,12.6µM*,?
O=C(Nc1ccc(Cc2ccncc2)cc1)c1ccc(S(=O)(=O)N2CCCC2)cc1,-1.0%,-0.4%,-20.4%,1.5%,16.4µM*
CC1Cc2ccccc2N1C(=O)c1ccc(N2CCCC2)c([N+](=O)[O-])c1 (configuration not stated),0.1%,0.0%,?,2.6%,18.4µM*
N=c1c2c(ccn1-c1ccccc1)Oc1ccc3ccccc3c1C2c1ccccc1 (configuration not stated),/,/,?,/,16.4µM*
O=c1cc(/C=C/c2cccs2)[nH]c2ccccc12,15.5%[38.3 µM],4.2%,-14.1%,0.1%,13µM*
COc1ccc(-c2csc(NC(=O)c3ccccc3F)c2C(=O)O)cc1,-0.3%,/,-18.9%,-0.7%,13µM*
CC(NC(=O)c1ccco1)c1nnc2n1CCN(Cc1ccc(N(C)C)cc1)CC2 (configuration not stated),0.7%,/,/,/,/
Cc1oc(-c2cccc(NC(=O)c3ccccn3)c2)nc1CNC(=O)C#Cc1ccccc1,0.1%,/,/,/,/
Cc1onc(-c2ccccc2Cl)c1C(=O)NCc1nc(-c2ccc(C(F)(F)F)cc2)no1,7.3%,1.1%,0.1%,1.8%,25.9µM*
O=C(CSc1ncc2c(n1)-c1ccccc1N(Cc1ccc(Cl)cc1)S2(=O)=O)c1ccc(Cl)cc1,4.3%,5.8%,0.2%,-0.7%,-7.2%
Cc1cnc(SCC2CCCO2)nc1C1CCCN(Cc2cc3c(cc2Cl)OCO3)C1 (configuration not stated),1.0%,/,/,/,/
CC1CCN(c2oc(-c3cccs3)nc2S(=O)(=O)c2ccc(Cl)cc2)CC1,0.6%,2.8%,-7.3%,6.3%,-19.1%
Cc1ccc(C(=O)N(CCc2ccccc2)Cc2ccccc2)cc1S(=O)(=O)N1CCOCC1,3.8%,/,-3.7%,-0.4%,?
O=C(NCC1CCN(c2ccc(S(=O)(=O)N3CCOCC3)cc2)CC1)Nc1ccccc1,2.6%,/,-15.7%,4.1%,14.6µM*
COc1cc2c(s1)c1cnn(Cc3ccccc3F)c(=O)c1n2C,/,/,13.5%,/,-16.2%
CCSc1nnc(NC(=O)Nc2cccc(C)c2)s1,12.6µM*,2.1%,1.7%,2.0%,10.0%
CCn1c(-c2ccccc2F)nc2cc(C(=O)NCc3ccc(C)o3)cc(NC(C)=O)c21,-0.4%,/,/,/,/
Cc1oc(-c2ccccc2)cc1C(=O)Nc1cccc(/C=C/C(=O)O)c1,0.0%,1.7%,-25.3%,2.2%,23.1µM*
CCC(=O)NC(c1ccc(C)cc1)c1cc([N+](=O)[O-])c2cccnc2c1O (configuration not stated),26.9%,0.0%,-19.4%,-0.5%,23.1µM*
